# Rows were chosen to be rich in hits. Some 11% of all compounds tested hit in one or more screens of this group.
# FBPA coupling cs: qHTS Assay for Inhibitors of Fructose-1,6-bisphosphate Aldolase from Giardia Lamblia: Coupling assay counterscreen. activity change, negative = inhibition, % at 58.2 µM, hits read low. AID 2472, 2010. coupling enzyme system counterscreen, AmpLite Red fluorescence. hit rate 0.67% among 290,000; in the data active = activity change below about -30%
#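 Final compound at 57.5 uM, incubated 10 min at RT with coupling enzyme reagent (glyceraldehyde-3-phosphate), then 20 min with substrate and AmpLite Red detection. Fluorescence read at 525/598 nm; tests interference with the coupling assay, not aldolase inhibition.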
# Tau fibril FP: qHTS for Inhibitors of Tau Fibril Formation, Fluorescence Polarization. hit rate 0.39% among 280,000. AID 1468, 2008. K18 P301L tau heparin fibrillization, Alexa594 FP, 6 h. Potency, µM (highest dose often 57.7 µM), without a hit: at the highest dose activity, negative = inhibition, most hits filed as inhibitors; note: potency is the fitted concentration of half-maximal effect; nearly all actives have a fitted effect of over 55% in size
# Target sequence (P10636 561-689 P618L limits assumed): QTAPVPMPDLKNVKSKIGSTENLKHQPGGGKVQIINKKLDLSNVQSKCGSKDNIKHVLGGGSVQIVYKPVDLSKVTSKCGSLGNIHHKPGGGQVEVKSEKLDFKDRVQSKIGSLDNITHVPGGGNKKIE
#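 FP of Alexa 594-tau after heparin (20 uM) induction. Substrate: human K18 P301L, 15 uM unlabeled, 0.24 uM labeled. Buffer 100 mM sodium acetate pH 7. 6 hr, 37 C.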
# Tau fluor cs: Counterscreen qHTS for Inhibitors of Tau Fibril Formation, Fluorescence Polarization. tau K18 P301L Alexa594 fluorescence, heparin fibrillization. hit rate 0.93% among 280,000. Potency, µM (titrated, usually from 57.7 µM), inactives show at the top dose activity change, negative = decrease; note: potency is the fitted concentration of half-maximal effect; nearly all actives have a fitted effect of over 55% in size
#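 Human tau K18 P301L (15 uM unlabeled, 0.24 uM Alexa 594-labeled) in 100 mM sodium acetate pH 7 with 20 uM heparin, 6 hr at 37 C. ThT 30 uM added, 1 hr ambient; Alexa 594 FP and total fluorescence read at 555/632 nm.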
# Tau fibril ThT: qHTS for Inhibitors of Tau Fibril Formation, Thioflavin T Binding. recombinant tau K18 P301L (four-repeat tau fragment), heparin-induced fibrillization, ThT fluorescence. AID 1460, 2008. Potency, µM (series often up to 57.4 µM), for the others: at the top dose activity, negative = inhibition, hits mostly inhibitors. hit rate 2.1% among 270,000. Microtubule-associated protein tau (Homo sapiens), P10636; note: potency is the fitted concentration of half-maximal effect; nearly all actives have a fitted effect of over 55% in size
#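 Heparin-induced fibrillization of the P301L-mutant K18 repeat-domain fragment of human tau was followed by ThT binding in quantitative high-throughput format.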
# Sfp PPTase inh: qHTS Assay for Inhibitors of Bacillus subtilis Sfp phosphopantetheinyl transferase (PPTase); 4'-phosphopantetheinyl transferase ffp (Bacillus subtilis), Q9F4F7; Biochemical Sfp PPTase activity, qHTS; Potency, µM, without a hit: largest response in the series, negative = inhibition, hits mostly inhibitors; hit rate 3.5% among 310,000; AID 1490, 2009;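 note: the enzyme is Sfp with the accession as filed and its product quenches rhodamine fluorescence; potency is the fitted concentration of half-maximal effect; 0% = enzyme reaction without inhibitor and -100% = no enzyme wells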
#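 Fluorescence-quenching assay with 15 nM Sfp, 5 uM rhodamine-CoA and 12.5 uM BHQ-2-labelled ybbR peptide in pH 7.6 Hepes/MgCl2 buffer. Enzyme was pre-incubated with compound for 15 min at room temperature. Rate was taken from the 30-min fluorescence change (525/598 nm).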
# G9a block: qHTS Assay for Inhibitors of Histone Lysine Methyltransferase G9a. Histone-lysine N-methyltransferase EHMT2 (Homo sapiens), Q96KQ7. AID 504332, 2011. hit rate 8.8% among 350,000. Potency, µM (top dose mostly 102 µM), inactives show at the highest dose activity, negative = inhibition, most hits filed as inhibitors. G9a H3K9 monomethylation, AlphaScreen, 2 h; note: potency is the fitted concentration of half-maximal effect; nearly all actives have a fitted effect of over 75% in size
# Target sequence (Q96KQ7 913-1193 limits assumed): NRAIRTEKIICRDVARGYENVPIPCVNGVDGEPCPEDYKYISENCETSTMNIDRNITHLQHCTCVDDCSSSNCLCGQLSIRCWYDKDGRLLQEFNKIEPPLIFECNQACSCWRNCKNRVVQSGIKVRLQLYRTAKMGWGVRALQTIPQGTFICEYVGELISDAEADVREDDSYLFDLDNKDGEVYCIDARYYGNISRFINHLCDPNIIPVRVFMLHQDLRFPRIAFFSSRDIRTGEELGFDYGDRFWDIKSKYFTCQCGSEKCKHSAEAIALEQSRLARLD
#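 Methyltransferase reactions run at room temperature for 2 h (20 nM enzyme, 500 nM biotin-H3K9 peptide, 20 uM SAM) after a 15 min compound preincubation; product detected by AlphaScreen beads and anti-H3K9me1 antibody.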
# The depositor's hits bear a star; ? = inconclusive; · = no result given; ! = a repeat was not active; [ ] = another dose, or the depositor's remark. Unless noted, calls come from the whole dose curve; as a rule, active = well fitted curve in the direction sought with a large enough effect; inconclusive = small, poorly fitted or top-dose-only effect, or another doubt; inactive = no such curve, though single readings can be large; an effect the other way counts as inactive or inconclusive. Unless noted, % is set by controls: 0 for no effect and ±100 for the full control effect.
SMILES,FBPA coupling cs,Tau fibril FP,Tau fluor cs,Tau fibril ThT,Sfp PPTase inh,G9a block
COc1ccc(C(=O)NCc2cn3ccc(C)cc3n2)cc1,·,4%,-1%,-3%,·,-30%[59 µM]
COC(=O)c1ccccc1NC(=O)CNc1cc(OC)c(OC)cc1C,-8,-2%,-21%,?,-8%,20µM*
CC(=O)N(Cc1ccccn1)Cc1ccco1,5,0%,-7%,-16%,-19%,·
COc1ccc(S(=O)(=O)N/N=C(/C)c2ccncc2)cc1OC,1,·,·,·,-5%,11µM*
O=C(NC(=S)Nc1ncccn1)c1ccccc1Cl,-10,2%,8%,0%,32µM*,79µM*
COc1ccc(CN2CCC(C)CC2)cc1OCc1ccccc1,-2,·,·,·,13%,21%
COc1ccc(C(=O)c2ccc(CC#N)s2)cc1,0,13%,-30%,?,0%,?
Cc1cc(C)cc(Nc2cc(C(=O)NCCCN(C)C3CCCCC3)c3ccccc3n2)c1,·,4%,3.2µM*[quencher],?,·,7%[59 µM]
Cn1cccc1Cc1nnc(SCC(=O)N2CCCc3ccccc32)n1-c1ccc(F)cc1,0,-6%,-6%,-9%,-20%,50µM*
Oc1ccc2ccccc2c1-c1sc(Nc2ccccc2)n[n+]1-c1ccc(F)cc1,-1,·,·,·,10%,40µM*
CN(c1ccccc1)S(=O)(=O)c1ccc(Cl)c(C(=O)Nc2nc3ccccc3[nH]2)c1,4,-3%,-16%,3%,12%,9%[59 µM]
COc1ccc(C(=O)C[n+]2cccc(C)c2)cc1,0,2%,-1%,-5%,-9%,71µM*
CC(=O)N1CCCc2cc(S(=O)(=O)CCC(=O)N3CCN(c4cccc(C)c4)C(C)C3)ccc21 (centres undefined),0,8%,-3%,-13%,6%,50µM*
Cc1nnc(NC(=O)C2C3C=CC(O3)C2C(=O)O)s1 (centres undefined),-1,4%,2%,7%,-27%,?
O=[N+]([O-])c1cccc(-c2ccc(SCc3cccnc3)nn2)c1,-2,2%,-15%,?,6%,-5%
CCOc1c(OC(C)=O)ccc(/C=C/c2ccc3cccc(OC(C)=O)c3n2)c1[N+](=O)[O-],·,?,8.9µM*[quencher],6.3µM*,1%,17%[0.0925 µM]
O=C(NCc1ccccc1)c1ccc(NC(=O)C2CCCO2)cc1 (centres undefined),·,·,·,·,18%,20µM*
O=C(CN1C(=O)COc2ccc(S(=O)(=O)N3CCCCCC3)cc21)N1CCN(c2ccc(F)cc2)CC1,·,9%,-11%,-9%,·,-3%[59 µM]
O=C(CBr)Nc1c2c(nn1-c1ccccc1)CSC2,2,·,·,·,-14%,22µM*
COc1cc2ccccc2cc1C(=O)NC(=S)Nc1cc(C(=O)O)ccc1C,5,-2%,-2%,?,-4%,?
COC(=O)c1ccc(N2CCOCC2)c(NC(=O)c2ccco2)c1,·,·,·,·,12%,48%
CN1C(=O)C2(c3ccccc31)N(c1cccc(F)c1)C(=O)CS2(=O)=O (centres undefined),·,-10%,-9%,-11%,·,16µM*
COc1cccc(CCNC(=O)c2cnc3sc(N4CCCC4)nn3c2=O)c1,·,0%,-1%,0%,·,6%[59 µM]
C=CCNCCCOc1ccc(C(C)(C)c2ccccc2)cc1,0,-2%,-12%,-17%,-65%,10µM*
O=c1c2c(-c3ccc(Cl)cc3)ccnc2[nH]n1-c1ccccc1,·,0%,-17%,?,·,7%[59 µM]
SMILES,FBPA coupling cs,Tau fibril FP,Tau fluor cs,Tau fibril ThT,Sfp PPTase inh,G9a block
Cc1[nH]c(=S)c(C#N)c(C)c1C(=O)Nc1ccccc1,1,-10%,-15%,-18%,45µM*,1.3µM*
COc1ccc(Cn2cc(C(=O)c3ccc(OC)cc3)c(=O)c3cc4c(cc32)OCCO4)cc1,·,-3%,-21%,-13%,·,-27%[59 µM]
C=CCNC(=S)NNC(=O)c1ccc(OCCC)cc1,2,-1%,1%,-11%,27%,8%[59 µM]
COc1ccccc1CNC(=O)c1nnn(CC(=O)Nc2c(C)cccc2C)c1N,·,-9%,-14%,-9%,·,-6%[59 µM]
Cn1ncc2c(N3CCN(c4ccc(F)cc4)CC3)ncnc21,·,-3%,-16%,?,·,4%[59 µM]
COc1ccc(N2CSC3=C(C#N)C(c4ccc(OC)c(OC)c4)CC(=O)N3C2)c(OC)c1 (centres undefined),-43*,16µM*,?,7.9µM*,3.2µM*,2.5µM*
COc1cc2ncnc(Nc3cccc(Cl)c3)c2cc1OC,0,?,?,?,56µM*!,-12%[59 µM]
CCOC(=O)N1CCN(S(=O)(=O)c2ccc(C(=O)Nc3nnc(C4CC4)o3)cc2)CC1,3,-4%,2%,-2%,16%,17%[59 µM]
CCCCNC(=O)C1Cc2cc(S(=O)(=O)N3CCCC3)ccc2N1C(C)=O (centres undefined),·,·,·,·,7%,8%
CCC(C)(C(=O)NC1CCCC1)N(C(=O)CNC(=O)c1ccccc1)c1c(C)n(C)n(-c2ccccc2)c1=O (centres undefined),-4,-2%,-6%,0%,7%,-46%[59 µM]
COc1ccc(S(=O)(=O)N/N=C(/C)c2ccncc2)cc1,0,·,·,·,1%,7.1µM*
CCn1c(=O)c2c3c(sc2n2c(=S)[nH]nc12)CCC3,1,6%,-8%,-10%,-6%,3.2µM*
CCc1ccc2[nH]c(=O)c(C(c3nnnn3CC3CCCO3)N3CCCc4ccccc43)cc2c1 (centres undefined),-31*,?,-27%,11µM*,8.9µM*,?
CC(=O)C(Sc1ccc2nnc(-c3ccc(C)cc3)n2n1)C(C)=O,2,-3%,0%,-9%,-14%,32µM*
C=C1C=CS(=O)(=O)N(Cc2ccccc2)C1,5,·,·,·,4%,·
CC(C)CNC(=O)C(=O)NCCCN1CCOCC1,1,0%,1%,-4%,7%,·
Cc1nnc(SCC2=C(C(=O)O)N3C(=O)C(NC(=O)COc4ccccc4)C3SC2)s1 (centres undefined),·,·,·,·,·,11%[0.501 µM]
Nc1ccc2nc(-c3cccc(-c4nc5ccc(N)cc5[nH]4)n3)[nH]c2c1,-1,·,·,·,32µM*,11µM*
O=C(C[n+]1ccccc1)c1ccc(-c2ccccc2)cc1,-1,-2%,-8%,-6%,5%,-45%
CCc1nnc(NS(=O)(=O)c2ccc(NS(=O)(=O)c3ccccc3[N+](=O)[O-])cc2)s1,14,·,·,·,-9%,?
COC(=O)c1c(NC(=O)C2COc3ccccc3O2)sc2c1CCN(Cc1ccccc1)C2 (centres undefined),0,-8%,-9%,-11%,1%,79µM*
